The results in this text go back to PubChem BioAssay AID1259343 (VanderVen Lab, College of Veterinary Medicine, Cornell …, 2017).

The inhibition is the relative decrease from the control value, in per cent.

Hit rate of the full screen: of about 6,200 compounds, about 2,900 (47%) were called active. The set was probably picked from earlier hits. Some of the results follow. A number with no mark means an inactive call. No stated cut-off is given here; in the data, active means inhibition above about 50%; inactive means the rest.

The experiment in a line: Mycobacterium tuberculosis growth inhibition, primary screen (AID 1259343). The settings on record: inhibition: at 10 µM, active compounds read high; outcome: 10 uM.
Turning to `c1cc(-c2cc3ccccc3o2)cc(-n2cnnc2)c1`, the inhibition is 74.5% (active).

`COc1ccc2cc(C=C3COc4ccccc4C3=O)ccc2c1`: the inhibition was -0.42%.

Take `O=C(C1CCCC1)N1CCN(c2nc(-c3ccccc3Cl)nc3cc(Cl)ccc23)CC1`: the inhibition is 24.6%.

With `Cc1cc(=O)[nH]c(-n2nc(C)cc2NC(=O)Cc2cccs2)n1`, the inhibition is 101% (active).

Turning to `Oc1ccc(-c2nc3c4cnn(-c5ccccc5Cl)c4ncn3n2)cc1`, the inhibition was 44.1%.

Take `CCc1cc2c(SCC(=O)C(C)(C)C)ncnc2s1`: the inhibition was -53%.

Consider `CC(=NNC(N)=S)c1ccc2c(c1)OCCO2`, for which the inhibition was 69% (active).

For the compound `Cc1noc(CN(C)C(=O)c2cc(C(C)C)no2)n1`, the inhibition is -37.1%.

Take `Cc1nc2sc3c(c2c(=O)o1)CCCCC3`: the inhibition is 102% (active).

For `Fc1ccc(COc2ccc(-c3nnco3)cc2)c(Cl)c1`, the inhibition was 55.8% (active).

Regarding `CNC(C)c1ccc(Sc2ccc(C(C)C)cc2)c(F)c1` (centres undefined), the inhibition was 67% (active).

With `CCc1ccc(N2C(=O)/C(=C/c3cc(C)n(-c4ccc(C(=O)O)cc4)c3C)C(=O)NC2=S)cc1`, the inhibition is 34.2%.

As for `COC(=O)c1ccc(NC(=O)N2CCCC(C(=O)c3sccc3C)C2)cc1` (centres undefined), the inhibition is -5.44%.

`O=C1/C(=C/c2cc3ccccc3o2)Oc2cc(O)ccc21`: the inhibition is 3.03%.

For `O=C(c1cc(COc2ccc3c(c2)CCCC3)on1)N1CCN(C2CCCC2)C(=O)C1`, the inhibition is 69.3% (active).

`CN(C)Cc1ccc2ccc3cccc4ccc1c2c34`: the inhibition was 90.5% (active).

For `O=C(NNS(=O)(=O)c1ccc2c(c1)OCCO2)c1cc2c(s1)CCCCC2`, the inhibition was 20.9%.

For the compound `O=C(c1cc(COc2ccc3c(c2)CCCC3)on1)N1CCCCO1`, the inhibition is 92.2% (active).

Take `CCc1ccc(/C=C/c2nc3ccccc3[nH]c2=O)cc1`: the inhibition was 26.4%.

Turning to `CN(C)c1cc[n+](Cc2c(Cl)cccc2Cl)cc1`, the inhibition is 21.9%.

Consider `Cc1cccc(NC(=O)/C=C/C2=C(Cl)c3ccccc3S2(=O)=O)c1C`, for which the inhibition is 102% (active).

Consider `C=CCc1ccc(OC(C)C(=O)Nc2ccc(OC)cc2)c(OC)c1` (centres undefined), for which the inhibition was 30.5%.

With `Clc1ccc(N=C2SCC3CCCCN23)cc1` (centres undefined), the inhibition was -1.03%.

As to `CN(Cc1ccc(Cl)cc1Cl)C(=O)C1CCN(c2ccccc2[N+](=O)[O-])CC1`, the inhibition was 45%.

Turning to `Cc1cc(C(=O)Nc2nc(C(C)(C)C)cs2)c(C)o1`, the inhibition is 60.2% (active).

For the compound `Fc1cccc(NCCc2ccc(-n3cccn3)cc2)n1`, the inhibition is 67.5% (active).

As for `O=Cc1ccc(-c2ccc(Cl)cc2Cl)[nH]1`, the inhibition is 91.2% (active).

For `c1cc2cc(CNc3nc(NCC4CC4)nc4ccsc34)ccc2o1`, the inhibition was 76.9% (active).

Take `O=C(NCCOc1ccccc1F)C12CC3CC(CC(C3)C1)C2`: the inhibition is 31.1%.
